Here are results for ten molecules from PubChem BioAssay (NCATS).

The nature of test [1]: qHTS assay for small molecule activators of the p53 signaling pathway (AID 651743; active means well fitted activation curve with a large enough effect in the signal ratio, not every such curve was filed as active; the % refers to the signal ratio; further: potency means the concentration at half of the fitted maximal effect; on activation: % of control where 0% means no effect). The conditions noted are these: HCT-116 p53RE-bla, beta-lactamase FRET ratio, 16 h; activation: hits give high values. In a few lines: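 HCT-116 p53RE-bla, 4,000 cells/well; 5 h settle; cpd/DMSO 16 h, 37 C; LiveBLAzer B/G 2 h RT; fluorescence intensity.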
Background: qHTS replaces the single test concentration by a dilution series.

Test [2] is described as follows: qHTS assay for environmental chemicals that activate the Aryl hydrocarbon Receptor (AhR) signaling pathway (AID 651777). Further: nearly all actives have a fitted effect of over 15% in size. Further: potency means the concentration at half of the fitted maximal effect. On activation: % of control where 0% means no effect. The following applies: 1A2-DRE human hepatoma cells, luciferase, 24 h; activation: hits give high values. The method, boiled down:
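Following a 24 hr incubation with test chemicals at 37 C and 5% CO2, 1A2-DRE human hepatoma cells received One-Glo reagent; after 30 min at room temperature, luciferase output reflected CYP1A2 induction via AhR.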

Test [3] has as its target Peroxisome proliferator-activated receptor alpha (Homo sapiens) (UniProt Q07869). Put plainly: qHTS assay for small molecule agonists of the peroxisome proliferator-activated receptor alpha (PPARalpha) signaling pathway (AID 651778). Further: % of control where 0% means no effect. The conditions noted are these: PathHunter PPARalpha complementation, chemiluminescence, 6 h; max response: hits give high values. The method, boiled down: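 Enzyme-fragment complementation assay in which ligand-bound PPARalpha translocates and forms an active enzyme that generates chemiluminescence. Cells were plated overnight, exposed to compound for 6 hr at 37 C, and then given detection reagent for 60 min at room temperature.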

Test [4] can be described thus: qHTS assay for small molecule agonists of the antioxidant response element (ARE) signaling pathway measured by Nrf2-dependant transcriptional activity (AID 720636; active means well fitted curve in the direction sought with a large enough effect in the repeat runs; an effect the other way counts as inactive or inconclusive; further: % of control where 0% means no effect). The following applies: ARE-luc HepG2, Nrf2 luciferase reporter, 16 h; series mostly up to 92.4 µM. In a few lines: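 ONE-Glo luminescence, read 30 min after reagent addition at room temperature, reflected ARE reporter activity in HepG2 cells that had been incubated with compound for 16 hr at 37 C in 1% dialyzed FBS.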

Test [5] can be described thus: qHTS assay for small molecule agonists of the antioxidant response element (ARE) signaling pathway (AID 651741; active means well fitted activation curve with a large enough effect in the signal ratio; the % refers to the signal ratio; further: potency means the concentration at half of the fitted maximal effect; on activation: % of control where 0% means no effect). The following applies: HepG2 ARE-bla reporter, beta-lactamase FRET ratio, 16 h; series mostly up to 96 µM. The method, boiled down:
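HepG2 ARE-bla cells plated at 2,000 cells/well and incubated 5 h at 37 C/5% CO2 received 23 nL compound in DMSO. After 16 h at 37 C, LiveBLAzer B/G FRET substrate was applied for 2 h at room temperature and fluorescence read.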

The target in test [6] is Nuclear receptor ROR-gamma (Homo sapiens) (UniProt P51449). Put plainly: qHTS assay for small molecule antagonists of the retinoid-related orphan receptor gamma (ROR-gamma) signaling pathway (AID 651802). Further: nearly all actives have a fitted effect of over 60% in size. Further: potency means the concentration at half of the fitted maximal effect. The following applies: ROR-gamma antagonist cell reporter assay; series mostly up to 92.2 µM. In a few lines: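 CHO cells carrying TET-inducible ROR-gamma and an ROR response element–luciferase reporter were exposed to compound, then induced with doxycycline. After 16hr at 37C, luminescence was read; lower signal indicates antagonism.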

Test [7] in a line: qHTS assay for small molecule activators of the nuclear factor-kappa B (NF-kB) signaling pathway (AID 651749; active means well fitted activation curve with a large enough effect in the signal ratio; the % refers to the signal ratio; further: % of control where 0% means no effect). The following applies: NF-kB-bla ME-180 cells, beta-lactamase FRET ratio, 16 h; hits give high values. In a few lines:
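Incubation lasted 16 hr at 37C in 5% CO2 after 23 nL compound addition to ME-180 NF-kB-bla cells. Activation appears as beta-lactamase-mediated FRET loss.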

Test [8] is described as follows: qHTS assay for small molecule disruptors of the mitochondrial membrane potential - 1 hr assay (AID 651754; calls by dose curve; further: potency means the concentration at half of the fitted maximal effect; nearly all actives have a fitted effect of over 35% in size). The conditions noted are these: series mostly up to 92.2 µM. The method, boiled down: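 HepG2 cells, attached overnight at 37C, were exposed to compound or DMSO vehicle for 1 hr at 37C, 5% CO2, then stained with Mito-MPS dye for 30 min. Red aggregate versus green monomer fluorescence reports membrane potential.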

Test [9] can be described thus: qHTS assay for small molecule disruptors of the mitochondrial membrane potential - 5 hr assay (AID 651755; calls by dose curve; further: potency means the concentration at half of the fitted maximal effect; nearly all actives have a fitted effect of over 40% in size). The following applies: JC-1-type ratio dye. In a few lines:
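HepG2 cells (2,000/well), attached overnight, exposed to compound 5 hr at 37C, then Mito-MPS dye 30 min. Fluorescence read for monomers (490/535 nm) and aggregates (540/590 nm).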

For test [10], the target named is Tumor necrosis factor (Homo sapiens) (UniProt P01375). Put plainly: qHTS assay to identify small molecules that stimulate Tumor Necrosis Factor-alpha (TNF-alpha) secretion (AID 651757; active means well fitted curve in the direction sought with a large enough effect in the signal ratio; the % refers to the signal ratio; further: 0% is about no effect). The following applies: Human cells, HTRF 665/615 ratio; series mostly up to 92.2 µM. The method, boiled down:
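THP-1 cells were exposed to compounds for 17 hrs at 37 C, after which secreted TNF-alpha was measured by homogeneous HTRF (TR-FRET) using cryptate- and XL665-labeled anti-TNF-alpha antibodies, read after 3 hr at room temperature.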

Test [11] in a line: qHTS assay to identify small molecules that stimulate interleukin-8 (IL-8) secretion (AID 651758; active means well fitted activation curve with a large enough effect in the signal ratio; the % refers to the signal ratio; further: 0% is about no effect). The conditions noted are these: HTRF ratio (665/615); series mostly up to 92.2 µM. The method, boiled down:
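THP-1 cells (2000/well) exposed to compound 16 h at 37 C; secreted IL-8 then detected by HTRF with cryptate- and XL665-labelled anti-IL-8 antibody pair after 1-3 h at room temperature.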

Test [12] deals with Arylsulfatase A (Homo sapiens) (UniProt P15289). Put plainly: qHTS screen for enhancers of Arylsulfatase A (ASA1): LOPAC Validation Assay (AID 720538). Further: potency means the concentration at half of the fitted maximal effect. The following applies: ASA enzyme activity, LOPAC qHTS enhancer assay; series mostly up to 57.5 µM. The method, boiled down: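 MLD patient fibroblasts (SV40, ASA-I179S), 1536-well; adhere 6 hrs; cpd 48h, 37 degree C, 5% CO2; pNCS 0.5mM final in lysis buffer, 14h RT; stop 1N NaOH final; fluor. Ex525/Em598.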

Test [13] is described as follows: qHTS for compounds that reverse cellular toxicity of Amyloid beta (A-beta) peptide in yeast: LOPAC Validation Assay (AID 720559).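 Further: plate controls were DMSO for no effect and equimolar ferric chloride plus clioquinol rescue for full effect.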 The following applies: yeast expressing A-beta; series mostly up to 46.1 µM. In a few lines: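 Medium dispensed, compounds pinned, A-beta yeast suspension added; plates held at 30 C for 48 hr; absorbance measured at 600 nm to gauge growth; values scaled between DMSO and FeCl3/clioquinol (equimolar) controls.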

Test [14] is described as follows: qHTS for Activators of Parkin Expression: LOPAC Validation Assay (NLuc Reporter) (AID 720572). The following applies: Parkin promoter NanoLuc reporter cells, luminescence; series mostly up to 46.1 µM. The method, boiled down:
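Neuronal cells with a Parkin promoter-driven FLuc/NLuc coincidence reporter were treated 24 h at 37 C in 7-point dose response (LOPAC). NLuc luminescence read after FLuc; signals normalized to DMSO and positive control (100%).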

Test [15] is described as follows: qHTS for Activators of Parkin Expression: LOPAC Validation Assay (FLuc Reporter) (AID 720573). The following applies: Cell line, PRKN promoter firefly luciferase reporter, vehicle wells = 0, positive control = 100%; series mostly up to 46.1 µM. In a few lines: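 Cells seeded, 24 h; compounds pinned, 7-pt dose response; 24 h at 37 C/5% CO2; volume reduced; FLuc reagent 10 min RT; luminescence read. Normalization: DMSO = 0, positive control = 100%.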

Values joined by “and” are separate entries in the source; they are usually repeats but may differ in a detail not shown here. Equal values may be shown once. Unmarked numbers belong to inactive results. Records with an inconclusive call do not appear. Active and inactive are the calls of the source. Unless noted, the call rests on the fitted dose curve; in most records, active means well fitted curve in the direction sought with a large enough effect; inconclusive means small, poorly fitted or top-dose-only effect, or another doubt; inactive means no such curve, though single readings can be large; an effect the other way counts as inactive or inconclusive.

Chain of Nuclear receptor ROR-gamma (Homo sapiens) (P51449 whole entry, looked up): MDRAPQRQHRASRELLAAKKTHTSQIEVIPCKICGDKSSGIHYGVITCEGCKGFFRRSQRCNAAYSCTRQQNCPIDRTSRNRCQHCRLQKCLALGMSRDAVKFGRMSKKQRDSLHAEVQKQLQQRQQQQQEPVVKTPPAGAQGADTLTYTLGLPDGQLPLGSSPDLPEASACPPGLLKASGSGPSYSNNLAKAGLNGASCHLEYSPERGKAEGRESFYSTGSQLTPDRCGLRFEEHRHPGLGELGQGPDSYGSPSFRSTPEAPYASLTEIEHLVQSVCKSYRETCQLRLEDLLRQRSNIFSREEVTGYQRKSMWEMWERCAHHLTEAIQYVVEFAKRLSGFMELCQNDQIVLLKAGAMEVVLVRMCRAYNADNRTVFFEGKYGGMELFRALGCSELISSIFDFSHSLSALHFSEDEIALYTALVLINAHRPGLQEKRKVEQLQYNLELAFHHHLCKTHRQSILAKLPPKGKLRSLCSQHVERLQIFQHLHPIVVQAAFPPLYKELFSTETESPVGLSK
Chain of Peroxisome proliferator-activated receptor alpha (Homo sapiens) (Q07869 whole entry, looked up, the tested form may be a part): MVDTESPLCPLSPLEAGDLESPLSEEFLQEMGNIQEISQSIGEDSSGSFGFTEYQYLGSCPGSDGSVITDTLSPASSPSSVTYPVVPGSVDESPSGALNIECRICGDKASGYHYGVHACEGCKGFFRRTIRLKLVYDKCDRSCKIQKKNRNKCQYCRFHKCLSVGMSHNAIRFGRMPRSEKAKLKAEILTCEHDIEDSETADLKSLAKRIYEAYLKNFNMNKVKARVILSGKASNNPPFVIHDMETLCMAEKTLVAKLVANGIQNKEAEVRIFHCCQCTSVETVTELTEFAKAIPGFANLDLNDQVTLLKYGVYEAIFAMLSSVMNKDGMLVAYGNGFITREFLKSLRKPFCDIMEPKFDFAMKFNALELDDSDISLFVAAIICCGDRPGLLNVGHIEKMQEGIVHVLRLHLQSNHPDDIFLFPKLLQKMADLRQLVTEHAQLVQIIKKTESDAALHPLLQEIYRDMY
Chain of Arylsulfatase A (Homo sapiens) (P15289 whole entry, looked up): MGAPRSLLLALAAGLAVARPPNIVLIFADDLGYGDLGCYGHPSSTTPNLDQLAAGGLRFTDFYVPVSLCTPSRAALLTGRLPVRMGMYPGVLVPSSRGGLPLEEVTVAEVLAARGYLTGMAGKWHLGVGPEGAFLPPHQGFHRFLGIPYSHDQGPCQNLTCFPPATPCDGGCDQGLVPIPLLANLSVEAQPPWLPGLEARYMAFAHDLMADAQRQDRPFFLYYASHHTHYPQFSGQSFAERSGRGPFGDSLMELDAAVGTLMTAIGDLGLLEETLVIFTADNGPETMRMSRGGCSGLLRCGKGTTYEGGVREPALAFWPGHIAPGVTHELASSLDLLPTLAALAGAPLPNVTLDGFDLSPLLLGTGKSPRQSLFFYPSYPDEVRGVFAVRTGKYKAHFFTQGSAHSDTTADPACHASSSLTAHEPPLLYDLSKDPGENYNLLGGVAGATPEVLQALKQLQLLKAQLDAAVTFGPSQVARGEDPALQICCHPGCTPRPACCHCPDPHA
Chain of Tumor necrosis factor (Homo sapiens) (P01375 whole entry, looked up): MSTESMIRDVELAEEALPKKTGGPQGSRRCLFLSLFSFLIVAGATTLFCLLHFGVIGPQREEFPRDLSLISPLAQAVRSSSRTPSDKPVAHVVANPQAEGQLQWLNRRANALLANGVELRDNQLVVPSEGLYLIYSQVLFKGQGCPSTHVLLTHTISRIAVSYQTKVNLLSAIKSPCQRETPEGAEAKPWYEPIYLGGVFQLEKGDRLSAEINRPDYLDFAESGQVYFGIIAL

Turning to `C=CCOC(Cn1ccnc1)c1ccc(Cl)cc1Cl` (centres undefined), the activation in test [1] was 19.4% and 4.84%; in [2], 11.9% and 13.2%. Also, the max response in [3] is -1.42% and 0.577%. Besides, in [4], the Potency entry is “inactive”.
Take `CCCCCCCCCCCCCCCC[n+]1ccccc1`: the Potency in test [5] was 10.6 µM (active); in [6] it was 1.19 µM (active). Besides, in test [4], the Potency entry is “inactive”.
With `CCOP(=S)(OCC)O/N=C(\C#N)c1ccccc1`, the activation in test [7] is 0.361%; in [2], 9.33%. Besides, the max response in test [3] was -3.05%.
Regarding `Oc1ccc(Cl)cc1Sc1cc(Cl)ccc1O`, the Potency is 29.8 µM (active) in [5]; 28.2 µM (active) in test [1]; 8.41 µM (active) in [8]; 7.5 µM (active) in test [9]; 15 µM (active) in test [6]. Further, the Potency result in [4] was “inactive”.
With `CNC(=O)Oc1cccc2ccccc12`, the Potency in test [5] is 33.5 µM (active) and 17.2 µM (active); in [2] it was 39.8 µM (active) and 35.5 µM (active). Further, the activation in [1] is 1.34%; in [7] it was 0.189% and -3.62%. For the same molecule, the Potency entry in test [10], in test [11] and in [6] was “inactive” each time. Moreover, the max response in test [3] is -0.498% and -1.3%.
Turning to `CCNc1nc(Cl)nc(NCC)n1`, the Potency entry in test [5] and in test [4] was “inactive” throughout. Also, the values for the activation in test [1] and in test [2] were 1.85% and -1.55%, respectively. Moreover, the max response in test [3] was -1.73%.
As to `C[N+](C)(C)CCCCCCCCCC[N+](C)(C)C`, the Potency in test [12] was 2.69 µM (active).
Take `CN(C)C(=S)SC(=S)N(C)C`: in test [5], the Potency is 24.3 µM (active).
Take `COc1ccc(C(=O)N2CCCC2=O)cc1`: the Potency entry in test [12] and in [14] was “inactive” throughout. Moreover, the molecule was classed as inactive in test [13] and in test [15].
On to `COP(=S)(OC)Oc1ccc(Sc2ccc(OP(=S)(OC)OC)cc2)cc1`, for which the Potency in [5] is 61.1 µM (active). The results for the activation in [1] and in [2] were 9.51% and 6.46%, respectively. Moreover, the max response in test [3] was 7.57%.
